Results reported in the supplement of paper PMC10981050.
Where a name gives a salt, the structure may show the parent alone.

These molecules were tested on MARIMO (assay: cell viability relative to vehicle control; higher = less cytotoxic). Settings: 10 µM; SRSF2 genotype: SRSF2 P95H/wt.
Outline: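 Four leukaemia lines, as CRISPR-edited mutant clones and isogenic wild-type clones, were tested against Selleck bioactive, kinase and epigenetic probe libraries after removal of identity-inconsistent compounds. Cells were exposed to a single 10 µM dose for 48 h, and CellTiter-Glo luminescence was then read. Viability was calculated relative to the on-plate vehicle control.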

SMILES | cell viability
CCN(CCCc1ccccc1)CCCc1ccccc1 [Alverine Citrate] | 69.5%
CC(=O)OCC(=O)[C@@]12N=C(C)O[C@@H]1C[C@H]1[C@@H]3CCC4=CC(=O)C=C[C@]4(C)[C@H]3[C@@H](O)C[C@@]12C [Deflazacort (Calcort)] | 95%
CS(=O)(=O)Nc1ccc([N+](=O)[O-])cc1OC1CCCCC1 | 102%
O=C(/C=C/c1ccc(O)c(O)c1)O[C@@H]1C[C@](O)(C(=O)O)C[C@@H](O)[C@H]1O [Chlorogenic acid] | 99.4%
Nc1ncnc2c1ncn2C1OC(COP(=O)(O)OP(=O)(O)O)C(O)C1O (stereo not given) | 91.2%
C[C@@H]1Cc2c([nH]c3ccccc23)[C@@H](c2c(F)cc(/C=C/C(=O)O)cc2F)N1CC(C)(C)F | 107%
O=C(c1ccccc1)c1ccc2nc(NC(=O)c3csc(C4CCN(c5ncnc6ccsc56)CC4)n3)[nH]c2c1 | 41.3%
CC(C)NCC(O)c1ccc(O)c(O)c1 (stereo not given) [Isoprenaline hydrochloride] | 98.4%
O=C(Nc1ccc(Br)cc1)c1c(O)cccc1O [Resorantel] | 38.7%
Nc1ccn([C@@H]2O[C@H](CO)[C@@H](O)[C@H]2O)c(=O)n1 [Cytidine] | 82.5%
O=C1[C@H]2CCCC[C@H]2C(=O)N1CCCCN1CCN(c2nsc3ccccc23)CC1 [Perospirone hydrochloride] | 71.2%
COc1cc(C(=O)NS(=O)(=O)c2ccccc2C)ccc1Cc1cn(C)c2ccc(NC(=O)OC3CCCC3)cc12 [Zafirlukast (Accolate)] | 96%
CCn1cc(C(=O)O)c(=O)c2cc(F)c(N3CCNCC3)nc21 [Enoxacin (Penetrex)] | 109%
COc1ccc(S(=O)(=O)N(C(C)=O)c2ccccc2/C=C/c2cc[n+]([O-])cc2)cc1 | 6.78%
Cc1cncc(CN2CCC(=C3c4ccc(Cl)cc4CCc4cccnc43)CC2)c1 [Rupatadine Fumarate] | 62.6%
C/C(=C\C(=O)OCCCCCCCCC(=O)O)C[C@@H]1OC[C@H](C[C@@H]2O[C@H]2[C@@H](C)[C@H](C)O)[C@@H](O)[C@H]1O [Mupirocin calcium] | 84.3%
O=C1[C@H](CC[C@H](O)c2ccc(F)cc2)[C@@H](c2ccc(O)cc2)N1c1ccc(F)cc1 [Ezetimibe (Zetia)] | 80.6%
Cc1cc(F)c(C(=O)Nc2cccc(-c3nncn3C(C)C)n2)cc1-n1cnc(C2CC2)c1 [Selonsertib (GS-4997)] | 57.1%
COc1cc(C(C)=O)ccc1O [Apocynin (Acetovanillone)] | 91.6%
COc1cc2c(cc1OC)[C@@H](Cc1ccc(Oc3cc(C[C@@H]4c5cc(OC)c(OC)cc5CCN4C)ccc3O)cc1)N(C)CC2 [Dauricine] | 2.46%

SMILES | cell viability
c1ccc2c(CCNc3ccc(Nc4ccncc4)cc3)c[nH]c2c1 | 21.3%
O=C(O)c1ccc(Br)c(O)c1 [4-Bromo-3-hydroxybenzoic acid] | 100%
CC(=O)NC[C@H]1CN(c2ccc(N3CCOCC3)c(F)c2)C(=O)O1 [Linezolid (Zyvox)] | 85%
C[C@H]1[C@H](C)CC[C@]2(C(=O)O)CC[C@]3(C)C(=CC[C@@H]4[C@@]5(C)CCC(=O)C(C)(C)[C@@H]5CC[C@]43C)[C@H]12 [Ursonic acid] | 27.6%
CN(C)C(=O)c1ccc(S(=O)(=O)c2ccc(NC(=O)C(C)(O)C(F)(F)F)c(Cl)c2)cc1 (stereo not given) | 60.1%
CC(=O)O[C@H]1CC(=O)OC(C)(C)[C@@H]2CC(=O)[C@]3(C)[C@H](CC[C@@]4(C)[C@@H](c5ccoc5)OC(=O)[C@H]5O[C@]543)[C@@]12C [Nomilin] | 87.1%
CC(=O)N1CCC(Nc2cc(C(=O)NC[C@H](O)CN3CCc4ccccc4C3)ncn2)CC1 | 88.8%
NCCCC[C@@H]1NC(=O)[C@@H](Cc2ccccc2)NC(=O)[C@H](CC(=O)O)NC(=O)CNC(=O)[C@H](CCCN=C(N)N)NC1=O [Cyclo (-RGDfK)] | 98.6%
Cc1cc(Nc2ncc3c(n2)N(C)C(=O)N(c2cc(NC(=O)c4cccc(C(F)(F)F)c4)ccc2C)C3)n(C)n1 [Pluripotin (SC1)] | 22.1%
c1ccc(NCc2ccc(CNc3ccccn3)cc2)nc1 | 89%
O=c1cc(-c2ccc(O)c(O)c2)oc2c([C@@H]3O[C@H](CO)[C@@H](O)[C@H](O)[C@H]3O)c(O)cc(O)c12 [Orientin] | 100%
OCC1OC(Oc2ccc(O)cc2)C(O)C(O)C1O (stereo not drawn) [alpha-Arbutin] | 104%
CCCCCCCCCCCCCCCC(=O)OCC(O)C1OC(=O)C(O)=C1O [L-Ascorbyl 6-palmitate] | 107%
COC(=O)[C@]12CCC(C)(C)C[C@H]1[C@H]1C(=O)C=C3[C@@]4(C)C=C(C#N)C(=O)C(C)(C)[C@@H]4CC[C@@]3(C)[C@]1(C)CC2 [Bardoxolone Methyl] | 0.23%
COC(=O)c1cc(O)c(O)c(O)c1 [Methyl gallate] | 89.7%
COc1ccccc1OCC(O)CO (stereo not given) [Guaifenesin (Guaiphenesin)] | 103%
N#Cc1cccc(-c2c[nH]c3ncnc(N4CCOCC4)c23)c1 | 81.9%
c1cncc(-c2cn[nH]n2)c1 | 88.4%
C1=Cc2ccccc2Nc2ccccc21 [Iminostilbene] | 95.5%
COc1ccc(-c2oc3c(CC=C(C)C)c(O)cc(O)c3c(=O)c2O[C@@H]2O[C@@H](C)[C@H](O)[C@@H](O)[C@H]2O)cc1 [Baohuoside I] | 94.6%
